# Results reported in PubChem BioAssay (NCATS).
# Inconclusive results are not listed. Where a call stands in place of a potency, no number is given. Active and inactive are the calls of the source. The call rests on the fitted dose curve; in most records, active means well fitted inhibition curve with a large enough effect; inconclusive means small, poorly fitted or top-dose-only effect; inactive means flat fitted curve, though single readings scatter.
# Biological target: Calcium and integrin-binding protein 1 (Homo sapiens) (UniProt Q99828)
# Test: Primary qHTS for Identification of Calcium Integrin Binding Protein 1 (CIB1) Competitor (AID 1508620);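 further: GST tagged CIB1 binding a fluorescein labelled alphaIIb integrin peptide tracer; top concentration of the series differs between compounds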
# Conditions: CIB1-GST / FITC-alphaIIb peptide fluorescence polarization; series mostly up to 57.7 µM
# Outline: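 Fluorescence polarization competition: CIB1-GST (1 uM final) preincubated with compound 15 min at room temperature, then FITC-labeled alphaIIb peptide (100 nM final) added for another 15 min. Polarization read at Ex 480/Em 540.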
# Sequence of Calcium and integrin-binding protein 1 (Homo sapiens) (Q99828 whole entry, looked up): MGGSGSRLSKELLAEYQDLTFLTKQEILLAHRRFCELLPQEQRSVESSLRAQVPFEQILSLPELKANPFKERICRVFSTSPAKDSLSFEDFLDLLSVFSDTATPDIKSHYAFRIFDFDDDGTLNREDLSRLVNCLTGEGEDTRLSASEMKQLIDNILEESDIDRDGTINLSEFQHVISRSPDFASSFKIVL
row,Structure (SMILES),Potency
1,CC(=O)OC1C(O)CC(O[C@@H]2O[C@H](CO)[C@@H](O)[C@H](O)[C@H]2O)C2CCC3C(=O)OC(c4ccoc4)CC3(C)C21 (some centres undefined),inactive
2,COC1C2=C(COC2=O)C2(C)CCCC(C)(CO)C2C1OC(=O)c1ccccc1 (centres undefined),inactive
3,CN1CCC(c2c[nH]c3ccc(NC(=O)c4ccc(F)cc4)cc23)CC1,inactive
4,COc1cc2c(cc1O)C1(OC)Cc3ccc4c(c3C1N(C)CC2)OCO4 (centres undefined),inactive
5,CC(/C=C/C1(O)C(C)(C)CC(O)CC1(C)O)OC1OC(CO)C(O)C(O)C1O (centres undefined),inactive
6,CC1=C2CC3OC3(C)CCC3OC3(C)CC2OC1=O (centres undefined),inactive
7,C=C[C@@]1(C)CC(=O)C2[C@](C)(O1)[C@@H](OC(C)=O)[C@@H](O)[C@H]1C(C)(C)CCC[C@]21C (some centres undefined),inactive
8,CCC[C@@H]1C[C@@H](C(=O)N[C@H](C(C)Cl)[C@H]2O[C@H](SC)[C@H](O)[C@@H](O)[C@H]2O)N(C)C1 (some centres undefined),inactive
9,NCCOCCOCCNC(=O)Cc1ccc(Nc2nc(NCc3ccc(F)cc3)nc(NCC3CCCCC3)n2)cc1,inactive
